Assay results taken from PubChem BioAssay (NCATS).
A number with no mark means an inactive call. Results filed as inconclusive are left out. Active and inactive are the calls of the source. Calls come from the whole dose curve; as a rule, active = well fitted curve in the direction sought with a large enough effect; inconclusive = small, poorly fitted or top-dose-only effect, or another doubt; inactive = no such curve, though single readings can be large; an effect the other way counts as inactive or inconclusive.

Biological target: Muscarinic acetylcholine receptor M1 (Rattus norvegicus) (UniProt P08482)
Sequence (P08482 whole entry, looked up): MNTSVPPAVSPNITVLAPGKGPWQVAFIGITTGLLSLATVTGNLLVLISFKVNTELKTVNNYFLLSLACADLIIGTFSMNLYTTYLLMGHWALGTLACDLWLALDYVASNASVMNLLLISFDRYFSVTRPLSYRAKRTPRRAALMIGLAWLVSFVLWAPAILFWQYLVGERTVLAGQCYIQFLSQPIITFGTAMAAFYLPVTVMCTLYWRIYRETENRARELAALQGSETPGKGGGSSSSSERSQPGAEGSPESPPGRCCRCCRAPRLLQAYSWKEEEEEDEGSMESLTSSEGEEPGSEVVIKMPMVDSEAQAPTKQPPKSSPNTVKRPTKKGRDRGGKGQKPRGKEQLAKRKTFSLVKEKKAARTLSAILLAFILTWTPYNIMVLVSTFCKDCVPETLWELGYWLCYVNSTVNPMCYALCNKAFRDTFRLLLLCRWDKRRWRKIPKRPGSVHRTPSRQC
Assay: qHTS Assay for Antagonists of Acetylcholine Muscarinic M1 Receptor: Kinetic Measurement of Intracellular Calcium Response (AID 943); note: nearly all actives have a fitted effect of over 75% in size; note: potency is the fitted concentration of half-maximal effect;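 for activity change, negative = inhibition: Fluo-4 calcium signal as peak divided by basal fluorescence over 4 min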
Conditions: M1-expressing cells, kinetic intracellular calcium fluorescence; series mostly up to 35.3 µM; activity change, negative = inhibition: at the top concentration
Procedure, shortened: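 Quantitative HTS in CHO-M1 (rat receptor) cells: 10 min compound exposure ahead of 100 nM carbachol, Fluo-4 fluorescence followed 4 min, value expressed as peak-to-basal ratio.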
In the case of `CCn1cc(C(=O)O)c(=O)c2ccc(C)nc21`, the “activity change, negative = inhibition” value is reported as -35.4%.
For `COc1ccccc1N1CCNCC1`, the “activity change, negative = inhibition” value was -30.7%.
In the case of `Nc1ccncc1`, the “activity change, negative = inhibition” value is reported as -21.8%.
For `NN=C(N)N`, the Potency was “inactive”.
For `CCCN1CCC[C@@H]2Cc3[nH]ncc3C[C@H]21`, the “activity change, negative = inhibition” value was -43.1%.
In the case of `Cc1ccc(S(=O)(=O)N[C@@H](CCCCN)C(=O)CCl)cc1`, the “activity change, negative = inhibition” value is reported as -79.1%.
For `Fc1ccc(C(OCCN2CCN(CCCc3ccccc3)CC2)c2ccc(F)cc2)cc1`, the Potency was 1.58 µM (active).

Biological target: Muscarinic acetylcholine receptor M1 (Rattus norvegicus) (UniProt P08482)
Assay: qHTS Assay for Antagonists of Acetylcholine Muscarinic M1 Receptor: Measurement of IP-One Response (AID 944); note: nearly all actives have a fitted effect of over 75% in size; note: potency is the fitted concentration of half-maximal effect
Conditions: CHO-M1 cells, IP-One HTRF, antagonist mode; series mostly up to 46.1 µM; activity change, negative = inhibition: at the top concentration
Procedure, shortened: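 Antagonism was measured as loss of carbachol-driven (EC80) IP1 accumulation in CHO cells carrying rat M1, using a homogeneous IP-One TR-FRET kit read at 620 and 665 nm.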
With `CNCC(O)c1ccc(O)cc1` (stereo unspecified) the “activity change, negative = inhibition” value was -29.5%.
For `CCn1cc(C(=O)O)c(=O)c2ccc(C)nc21`, the “activity change, negative = inhibition” value was -38.5%.
In the case of `COc1ccccc1N1CCNCC1`, the “activity change, negative = inhibition” value is reported as -44.7%.
With `O=c1[nH]c2ccccc2n1CCCN1CCC(n2c(=O)[nH]c3cc(Cl)ccc32)CC1` the Potency was 14.1 µM (active).
In the case of `c1ccc(C2CC2)c(OCC2=NCCN2)c1`, the Potency is reported as 10 µM (active).
With `Nc1ccncc1` the “activity change, negative = inhibition” value was -16.5%.
For `CN1C[C@H](CNC(=O)OCc2ccccc2)C[C@@H]2c3cccc4c3c(cn4C)C[C@H]21`, the Potency was 15.8 µM (active).
For `NN=C(N)N`, the Potency was “inactive”.
With `CCCN1CCC[C@@H]2Cc3[nH]ncc3C[C@H]21` the Potency was “inactive”.
In the case of `CCCC(C)(COC(N)=O)COC(=O)NC(C)C` (stereo unspecified), the “activity change, negative = inhibition” value is reported as -25.1%.
For `Cc1ncc(CNC(=O)N(CCCl)N=O)c(N)n1`, the “activity change, negative = inhibition” value was -120%.
With `N[C@@H]1C[C@H]1c1ccccc1` the “activity change, negative = inhibition” value was -21.4%.
With `Fc1ccc(C(OCCN2CCN(CCCc3ccccc3)CC2)c2ccc(F)cc2)cc1` the Potency was 7.94 µM (active).
With `CCCN1CCC[C@@H]2Cc3nc(N)ncc3C[C@H]21` the “activity change, negative = inhibition” value was -32.3%.

Biological target: Pyruvate kinase (Leishmania mexicana) (UniProt Q27686)
Sequence (Q27686 2-499 E452W): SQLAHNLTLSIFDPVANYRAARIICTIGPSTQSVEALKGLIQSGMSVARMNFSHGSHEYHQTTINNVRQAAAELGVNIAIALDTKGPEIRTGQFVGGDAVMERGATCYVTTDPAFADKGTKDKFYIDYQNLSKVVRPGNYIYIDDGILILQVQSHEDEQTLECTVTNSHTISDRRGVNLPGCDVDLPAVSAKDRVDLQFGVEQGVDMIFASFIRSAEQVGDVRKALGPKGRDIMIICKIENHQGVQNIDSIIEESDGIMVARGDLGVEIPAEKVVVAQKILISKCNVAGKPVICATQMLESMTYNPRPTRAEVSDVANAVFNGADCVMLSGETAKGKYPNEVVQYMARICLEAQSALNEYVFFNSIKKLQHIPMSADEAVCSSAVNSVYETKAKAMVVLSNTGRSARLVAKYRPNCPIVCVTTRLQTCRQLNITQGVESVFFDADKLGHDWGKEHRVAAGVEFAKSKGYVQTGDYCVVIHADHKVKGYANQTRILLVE
Assay: qHTS Validation Assay for Inhibitors of Leishmania Mexicana Pyruvate Kinase (AID 945);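 note: 0% = DMSO only neutral control wells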
Conditions: purified L. mexicana pyruvate kinase, enzyme activity, E451W mutant enzyme; series mostly up to 57.5 µM; activity change, negative = inhibition: at the top concentration
Procedure, shortened: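 Eight-point qHTS titrations in triplicate, data normalized to DMSO neutral control. Reaction: 0.2 nM LmPYK E451W mutant, 0.5 mM PEP, 0.1 mM ADP, 7 mM MgCl2, pH 7.2, one hour at room temperature; luminescent ATP detection.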
In the case of `Clc1cccc(N2CCNCC2)c1`, the “activity change, negative = inhibition” value is reported as 4.2%.
With `CC(=O)[C@H]1CC[C@H]2[C@@H]3CC[C@H]4C[C@H](O)CC[C@]4(C)[C@H]3C(=O)C[C@]12C` the “activity change, negative = inhibition” value was -12.9%.
In the case of `NCC1(CC(=O)O)CCCCC1`, the “activity change, negative = inhibition” value is reported as 4.07%.
For `CNCC(O)c1ccc(O)cc1` (stereo unspecified), the “activity change, negative = inhibition” value was -9.53%.
With `CCn1cc(C(=O)O)c(=O)c2ccc(C)nc21` the “activity change, negative = inhibition” value was -16%.
With `COc1ccccc1N1CCNCC1` the “activity change, negative = inhibition” value was -9.13%.
In the case of `O=c1[nH]c2ccccc2n1CCCN1CCC(n2c(=O)[nH]c3cc(Cl)ccc32)CC1`, the “activity change, negative = inhibition” value is reported as 4.18%.
In the case of `c1ccc(C2CC2)c(OCC2=NCCN2)c1`, the “activity change, negative = inhibition” value is reported as 4.1%.
For `NCC(CC(=O)O)c1ccc(Cl)cc1` (stereo unspecified), the “activity change, negative = inhibition” value was -4.86%.
In the case of `Nc1ccncc1`, the “activity change, negative = inhibition” value is reported as -3.52%.
With `CN1C[C@H](CNC(=O)OCc2ccccc2)C[C@@H]2c3cccc4c3c(cn4C)C[C@H]21` the “activity change, negative = inhibition” value was 110%.
In the case of `Cc1cccc(C)c1NC1=NCCCS1`, the “activity change, negative = inhibition” value is reported as -2.54%.
In the case of `NN=C(N)N`, the outcome is reported as “inactive”.
With `CCCN1CCC[C@@H]2Cc3[nH]ncc3C[C@H]21` the outcome was “inactive”.
For `CCCC(C)(COC(N)=O)COC(=O)NC(C)C` (stereo unspecified), the “activity change, negative = inhibition” value was -12%.
With `Cc1ncc(CNC(=O)N(CCCl)N=O)c(N)n1` the “activity change, negative = inhibition” value was 5.3%.
In the case of `N[C@@H]1C[C@H]1c1ccccc1`, the “activity change, negative = inhibition” value is reported as 4.04%.
With `Cc1ccc(S(=O)(=O)N[C@@H](CCCCN)C(=O)CCl)cc1` the “activity change, negative = inhibition” value was -1.72%.
For `Fc1ccc(C(OCCN2CCN(CCCc3ccccc3)CC2)c2ccc(F)cc2)cc1`, the “activity change, negative = inhibition” value was 5.19%.
With `CCCN1CCC[C@@H]2Cc3nc(N)ncc3C[C@H]21` the “activity change, negative = inhibition” value was -5.21%.
For `O=c1[nH]c2ccccc2n1C1CCN(CCCC(c2ccc(F)cc2)c2ccc(F)cc2)CC1`, the “activity change, negative = inhibition” value was -9.53%.

System: not listed separately
Assay: MultiTox-Fluor Cytotoxicity Assay - LYMP1-001 - Dead Cells (AID 946);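 note: cells exposed to compound for 16 h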; note: potency is the fitted concentration of half-maximal effect;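 for cytotoxicity (dead cells): 0% = DMSO and 100% = tetraoctylammonium bromide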
Conditions: LYMP1-001 lymphoblastoid cells, dead-cell protease fluorescence; series mostly up to 92.2 µM; cytotoxicity (dead cells): at the top concentration
Procedure, shortened: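 In this qHTS, 15 uM tetraoctylammonium bromide defined 100% and DMSO defined basal activity. Lymphoblastoid cells (LYMP1-001, 2500 per well) received compound for 16 hr at 37 C before a fluorogenic dead-cell substrate readout at 485/520 nm.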
In the case of `CNCC(O)c1ccc(O)cc1` (stereo unspecified), the “cytotoxicity (dead cells)” value is reported as 8.74%.
In the case of `CCCC(C)(COC(N)=O)COC(=O)NC(C)C` (stereo unspecified), the “cytotoxicity (dead cells)” value is reported as -9.54%.
In the case of `NCC(O)c1ccc(O)cc1` (stereo unspecified), the “cytotoxicity (dead cells)” value is reported as 12.6%.
In the case of `Oc1cccc2cccnc12`, the Potency is reported as 39.8 µM (active).
